The nature of experiment [1]: antimalarial activity against Dd2 strain (AID 2302;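 active means growth inhibition above 50% at the single 2 µM test dose, taken to imply half-maximal potency below 2 µM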;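 further: 0% = DMSO untreated growth and 100% = chloroquine plus artemisinin killed control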). Particulars: P. falciparum Dd2 in RBCs, LDH growth readout, 72 h; at 2 µM; stronger effect = higher value.
A short description of experiment [2]: human hepatoma cell viability loss – ATP luminescence, cytotoxicity control for P. falciparum antimalarial project, primary screen (AID 2303;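 active means inhibition above 50%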;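 further: 0% = DMSO wells and 100% = digitonin-killed cells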). Particulars: HepG2 viability, 24-48 h, at 10 µM, stronger effect = higher value.
Experiment [3] addresses L-lactate dehydrogenase (Plasmodium falciparum (isolate CDC / Honduras)) (UniProt Q27743). As to the kind of experiment: PfLDH activity inhibition – cell lysate, 3D7 strain, counter-screen for P. falciparum growth inhibition project (AID 2304).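 Further: 0% = vehicle and 100% = reference inhibitor.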 As to conditions: P. falciparum 3D7 crude extract, LDH APAD/NBT absorbance; at 2 µM; stronger effect = higher value. Background: A counterscreen serves to expose hits that act by an unwanted route or on another target.

Experiment [4] is described as follows: inhibition of 3D7 malaria parasite growth – strain 3D7 (AID 2306).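 Further: 0% = DMSO wells and 100% = chloroquine plus artemisinin control wells.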 As to conditions: P. falciparum 3D7 erythrocytic growth, LDH absorbance, 72 h; at 2 µM; stronger effect = higher value.
The target in experiment [5] is Calcium-dependent protein kinase 1 (Plasmodium falciparum (isolate 3D7)) (UniProt P62344). Briefly: PfCDPK1 kinase inhibitors, biochemical, TCAMS library (AID 1159585; cut-off not given, nearly all actives have IC50 up to about 0.98 µM;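 further: inhibitors leave more ATP so luminescence rises with inhibition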). As to conditions: recombinant PfCDPK1, Kinase-Glo ATP depletion luminescence. (In Kinase-Glo more light means more ATP remaining.)
For experiment [6], the target named is Plasmodium falciparum protein kinase 6 (PK6, PF3D7_1337100) (UniProt Q8IDW1). As to the kind of experiment: PfPK6 kinase inhibitors, biochemical, TCAMS library (AID 1159586). Particulars: recombinant PfPK6, Kinase-Glo ATP depletion luminescence.
Experiment [7] deals with Protein kinase 7 (PK7), Plasmodium falciparum 3D7 (PF3D7_0213400) (UniProt Q7YTF7). As to the kind of experiment: inhibition of Plasmodium PK7 catalytic activity – biochemical, TCAMS antimalarial set, Kinase-Glo luminescence (AID 1159587). Particulars: recombinant PfPK7, Kinase-Glo ATP depletion luminescence.
Experiment [8] addresses Calcium-dependent protein kinase 4 (Plasmodium falciparum (isolate 3D7)) (UniProt Q8IBS5). As to the kind of experiment: PfCDPK4 kinase inhibitors, biochemical, TCAMS library (AID 1159588; cut-off not given, nearly all actives have IC50 up to about 0.91 µM). As to conditions: recombinant PfCDPK4, Kinase-Glo ATP depletion luminescence.

Molecules are shown by their SMILES. “And” between values parts separate entries of the source, which are not always exact repeats. Equal entries are not always repeated. For some assays here: Results with a measured potency or affinity are listed apart. More than one record can exist for a structure, and the calls need not agree. The source made the active and inactive calls. Unless noted, how the calls were made is not given here.

Data on 19 compounds can be found in PubChem BioAssay.

For orientation: inhibition means the relative decrease from the control value, in per cent.

Chain of Plasmodium falciparum protein kinase 6 (PK6, PF3D7_1337100) (Q8IDW1 1-305): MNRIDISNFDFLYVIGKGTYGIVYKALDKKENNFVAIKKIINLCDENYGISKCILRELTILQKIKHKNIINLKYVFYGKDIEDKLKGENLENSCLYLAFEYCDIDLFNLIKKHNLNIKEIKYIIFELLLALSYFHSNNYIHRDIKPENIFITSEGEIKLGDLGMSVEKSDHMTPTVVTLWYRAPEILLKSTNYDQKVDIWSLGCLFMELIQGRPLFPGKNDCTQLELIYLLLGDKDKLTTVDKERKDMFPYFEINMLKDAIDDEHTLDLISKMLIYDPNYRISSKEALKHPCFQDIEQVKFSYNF
Chain of Calcium-dependent protein kinase 4 (Plasmodium falciparum (isolate 3D7)) (Q8IBS5 whole entry, looked up): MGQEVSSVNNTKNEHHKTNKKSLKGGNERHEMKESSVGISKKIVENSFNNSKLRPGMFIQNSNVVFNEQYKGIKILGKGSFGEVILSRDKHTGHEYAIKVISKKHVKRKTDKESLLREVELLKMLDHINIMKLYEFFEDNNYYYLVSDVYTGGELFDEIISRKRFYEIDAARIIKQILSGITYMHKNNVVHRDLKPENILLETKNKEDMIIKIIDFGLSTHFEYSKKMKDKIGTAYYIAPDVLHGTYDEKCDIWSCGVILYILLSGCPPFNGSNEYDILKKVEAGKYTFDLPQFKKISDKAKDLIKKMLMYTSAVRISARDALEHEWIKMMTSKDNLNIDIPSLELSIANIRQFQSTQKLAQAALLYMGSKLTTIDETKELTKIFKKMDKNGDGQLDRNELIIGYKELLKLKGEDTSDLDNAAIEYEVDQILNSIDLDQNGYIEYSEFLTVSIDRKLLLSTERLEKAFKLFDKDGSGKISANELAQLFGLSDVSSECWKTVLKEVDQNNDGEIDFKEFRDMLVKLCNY
Chain of Calcium-dependent protein kinase 1 (Plasmodium falciparum (isolate 3D7)) (P62344 whole entry, looked up): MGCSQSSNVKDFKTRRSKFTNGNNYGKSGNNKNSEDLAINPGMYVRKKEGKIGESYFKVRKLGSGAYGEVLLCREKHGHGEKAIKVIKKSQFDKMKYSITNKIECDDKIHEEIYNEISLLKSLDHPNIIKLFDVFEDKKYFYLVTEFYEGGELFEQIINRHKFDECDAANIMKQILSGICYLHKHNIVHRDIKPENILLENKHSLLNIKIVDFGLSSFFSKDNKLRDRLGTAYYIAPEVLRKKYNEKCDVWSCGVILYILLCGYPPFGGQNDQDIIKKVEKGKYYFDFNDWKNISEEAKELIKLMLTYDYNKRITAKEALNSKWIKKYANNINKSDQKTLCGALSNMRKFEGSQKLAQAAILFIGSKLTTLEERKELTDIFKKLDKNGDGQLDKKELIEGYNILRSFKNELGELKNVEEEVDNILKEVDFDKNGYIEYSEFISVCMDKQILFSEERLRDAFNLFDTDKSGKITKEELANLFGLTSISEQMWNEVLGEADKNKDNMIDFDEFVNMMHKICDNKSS
Chain of L-lactate dehydrogenase (Plasmodium falciparum (isolate CDC / Honduras)) (Q27743 whole entry, looked up): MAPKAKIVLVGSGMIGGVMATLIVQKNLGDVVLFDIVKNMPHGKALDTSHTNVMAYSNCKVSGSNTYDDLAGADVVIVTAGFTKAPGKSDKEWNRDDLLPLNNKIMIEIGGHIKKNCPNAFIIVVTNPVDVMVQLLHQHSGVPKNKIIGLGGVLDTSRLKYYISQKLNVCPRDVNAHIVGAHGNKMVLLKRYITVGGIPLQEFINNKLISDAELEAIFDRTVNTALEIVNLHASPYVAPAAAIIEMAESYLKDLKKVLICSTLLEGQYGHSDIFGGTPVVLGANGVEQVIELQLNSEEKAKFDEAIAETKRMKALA
Chain of Protein kinase 7 (PK7), Plasmodium falciparum 3D7 (PF3D7_0213400) (Q7YTF7 1-343): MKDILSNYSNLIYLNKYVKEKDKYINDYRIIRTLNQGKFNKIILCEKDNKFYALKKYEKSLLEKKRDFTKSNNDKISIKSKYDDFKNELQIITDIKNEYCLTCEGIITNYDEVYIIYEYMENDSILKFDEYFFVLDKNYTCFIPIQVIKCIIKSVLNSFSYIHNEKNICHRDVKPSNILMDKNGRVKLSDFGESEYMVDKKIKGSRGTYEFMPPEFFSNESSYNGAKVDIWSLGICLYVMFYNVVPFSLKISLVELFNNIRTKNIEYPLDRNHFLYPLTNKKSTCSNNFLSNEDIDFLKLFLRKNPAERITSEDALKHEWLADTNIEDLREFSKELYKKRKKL

Regarding `O=C(NC1CCC(CN2CCC(c3c[nH]c4ccccc34)CC2)CC1)C1(O)c2ccccc2-c2ccccc21` (configuration not stated), the growth inhibition in experiment [1] is 46% (inactive); in experiment [4], 85% (active). The values for the inhibition in experiment [2] and in experiment [3] were 22% (inactive) and -4% (inactive), respectively. Further, the outcome in experiment [5], in experiment [6], in experiment [7] and in experiment [8] was inactive.

In the case of `CC[C@H]1CN2CC[C@H]1C[C@@H]2[C@@H](O)c1ccnc2ccccc12`, the growth inhibition was 20% (inactive) in experiment [1] and 98% (active) in experiment [4]. For the same compound, the inhibition was 10% (inactive) in experiment [2] and -4% (inactive) in experiment [3]. Also, the outcome in experiment [5], in experiment [6], in experiment [7] and in experiment [8] was inactive.

With `CC[C@H]1CN2CC[C@@H]1C[C@@H]2[C@@H](O)c1cc(-c2ccc(F)cc2)nc2ccc(OC)cc12`, the growth inhibition in experiment [1] was 64% (active); in experiment [4], 98% (active). The inhibition was 18% (inactive) in experiment [2] and -4% (inactive) in experiment [3]. The outcome in experiment [5], in experiment [6], in experiment [7] and in experiment [8] was inactive.

With `CCC1CN2CCc3cc(OC)c(OC)cc3C2CC1CC1NCCc2c1[nH]c1ccc(O)cc21` (configuration not stated), the growth inhibition in experiment [1] is 100% (active); in experiment [4] it was 99% (active). The inhibition in experiment [2] was 45% (inactive); in experiment [3], -7% (inactive). For the same compound, the outcome in experiment [5], in experiment [6], in experiment [7] and in experiment [8] was inactive.

As to `Cc1ccc2[nH]cc(C3CCN(CC4CCC(NC(=O)/C=C/c5ccc(Cl)c(Cl)c5)CC4)CC3)c2c1` (configuration not stated), the growth inhibition is 46% (inactive) and 86% (active) in experiment [1]; 101% (active) and 94% (active) in experiment [4]. For the same compound, the inhibition is 29% (inactive) and 37% (inactive) in experiment [2]; -10% (inactive) and 0% (inactive) in experiment [3]. Further, the outcome in experiment [5], in experiment [6], in experiment [7] and in experiment [8] was inactive.

With `CCCc1c(C(=O)NC2CCC(CN3CCC(c4c[nH]c5ccccc45)CC3)CC2)cnn1-c1ccc(Cl)cc1` (configuration not stated), the growth inhibition in experiment [1] is 37% (inactive); in experiment [4] it was 90% (active). In addition, the inhibition in experiment [2] was 53% (active); in experiment [3], 1% (inactive). For the same compound, the outcome in experiment [5], in experiment [6], in experiment [7] and in experiment [8] was inactive.

Turning to `O=C(/C=C/c1cccc(F)c1)NC1CCC(CN2CCC(c3c[nH]c4ccccc34)CC2)CC1` (configuration not stated), the growth inhibition in experiment [1] was 31% (inactive) and 28% (inactive); in experiment [4], 98% (active) and 99% (active). Besides, the inhibition is 39% (inactive) and 35% (inactive) in experiment [2]; -1% (inactive) and 0% (inactive) in experiment [3]. Also, the outcome in experiment [5], in experiment [6], in experiment [7] and in experiment [8] was inactive.

Consider `O=C(NC1CCC(CN2CCC(c3c[nH]c4ccccc34)CC2)CC1)[C@H]1Cc2ccccc2CN1` (some centres not stated), for which the growth inhibition was 35% (inactive) in experiment [1] and 89% (active) in experiment [4]. Further, the inhibition in experiment [2] is 29% (inactive); in experiment [3], 3% (inactive). For the same compound, the result in experiment [5], in experiment [6], in experiment [7] and in experiment [8] was inactive.

In the case of `C=C[C@H]1CN2CC[C@H]1C[C@H]2[C@H](O)c1cc(/C=C/c2ccc(F)cc2)nc2ccc(OC)cc12`, the growth inhibition in experiment [1] and in experiment [4] was 99% (active) throughout. The inhibition was 25% (inactive) in experiment [2] and 4% (inactive) in experiment [3]. Besides, the result in experiment [5], in experiment [6], in experiment [7] and in experiment [8] was inactive.

Consider `CCOC(=O)CCCN1C(=O)CN=C(c2ccccc2)c2cc(Cl)ccc21`, for which the growth inhibition in experiment [1] was 47% (inactive); in experiment [4], 97% (active). The inhibition is 54% (active) in experiment [2] and -8% (inactive) in experiment [3]. For the same compound, the result in experiment [5], in experiment [6], in experiment [7] and in experiment [8] was inactive.

On to `O=C(C=Cc1ccc(Br)cc1)NC1CCC(CN2CCC(c3c[nH]c4ccccc34)CC2)CC1` (configuration not stated), for which the growth inhibition in experiment [1] was 98% (active); in experiment [4] it was 101% (active). The inhibition was 71% (active) in experiment [2] and -3% (inactive) in experiment [3]. The result in experiment [5], in experiment [6], in experiment [7] and in experiment [8] was inactive.

`COc1ccc(CC(C)NCC(O)c2cccc(C(F)(F)F)c2)cc1F` (configuration not stated): the growth inhibition in experiment [1] is 65% (active); in experiment [4], 91% (active). Moreover, the inhibition was -4% (inactive) in experiment [2] and -8% (inactive) in experiment [3]. Besides, the outcome in experiment [5], in experiment [6], in experiment [7] and in experiment [8] was inactive.

On to `N#Cc1ccc(N(CC(=O)NCCc2ccc(F)cc2)CC2CC2)c2ccccc12`, for which the growth inhibition is 23% (inactive) in experiment [1] and 91% (active) in experiment [4]. The inhibition in experiment [2] was 28% (inactive); in experiment [3], -2% (inactive). Moreover, the outcome in experiment [5], in experiment [6], in experiment [7] and in experiment [8] was inactive.

In the case of `COc1cccc(C(=O)C2CC2CN2CC=C(c3c(C)[nH]c4ccccc34)CC2)c1` (configuration not stated), the growth inhibition in experiment [1] was 87% (active); in experiment [4], 92% (active). The figures for the inhibition in experiment [2] and in experiment [3] were 13% (inactive) and -8% (inactive), respectively. Moreover, the outcome in experiment [5], in experiment [6], in experiment [7] and in experiment [8] was inactive.

Turning to `CC[C@H]1CN2CC[C@H]1C[C@H]2[C@H](O)c1cc(/C=C/c2ccc(F)cc2)nc2ccc(OC)cc12`, the growth inhibition in experiment [1] and in experiment [4] was 99% (active) throughout. Also, the inhibition in experiment [2] was 55% (active); in experiment [3], -1% (inactive). Also, the outcome in experiment [5], in experiment [6], in experiment [7] and in experiment [8] was inactive.

Take `OC1(c2ccc(Cl)c(C(F)(F)F)c2)CCN(CCOC2c3ccccc3CSc3ccc(Cl)cc32)CC1` (configuration not stated): the growth inhibition in experiment [1] is 58% (active); in experiment [4] it was 95% (active). Moreover, the inhibition was 3% (inactive) in experiment [2] and 6% (inactive) in experiment [3]. Moreover, the result in experiment [5], in experiment [6], in experiment [7] and in experiment [8] was inactive.

As for `CC[C@@]1(O)C(=O)OCc2c1cc1n(c2=O)Cc2c-1nc1cc3c(cc1c2CN1CCOCC1)OCO3`, the figures for the growth inhibition in experiment [1] and in experiment [4] were 80% (active) and 89% (active), respectively. Further, the results for the inhibition in experiment [2] and in experiment [3] were 81% (active) and 4% (inactive), respectively. In addition, the result in experiment [5], in experiment [6], in experiment [7] and in experiment [8] was inactive.

For `CC(=O)Nc1ccc(CN2CCC(N(C)c3cc(NC(=O)c4ccc(F)cc4)ccn3)CC2)cc1`, the figures for the growth inhibition in experiment [1] and in experiment [4] were 5% (inactive) and 95% (active), respectively. Besides, the inhibition was 0% (inactive) in experiment [2] and -1% (inactive) in experiment [3]. In addition, the outcome in experiment [5], in experiment [6], in experiment [7] and in experiment [8] was inactive.

Take `C=C[C@@H]1CN2CC[C@H]1C[C@H]2[C@H](O)c1cc(-c2ccc(Cl)cc2)nc2ccc(OC)cc12`: the figures for the growth inhibition in experiment [1] and in experiment [4] were 98% (active) and 99% (active), respectively. Besides, the inhibition in experiment [2] is 38% (inactive); in experiment [3], 0% (inactive). In addition, the result in experiment [5], in experiment [6], in experiment [7] and in experiment [8] was inactive.
